From PubChem BioAssay
D1 potentiator = Potentiators of Human D1 Dopamine Receptor: qHTS; potentiation, % at 10 µM; 360,000 compounds, 0.036% hits; AID 504651, 2011; HEK293 TREx D1 cells, calcium flux, dopamine EC20 potentiation; in the data active = potentiation above about 30%
TRHR agonist = qHTS for Small Molecule Agonists and Allosteric Enhancers of Human TRH Receptor: Primary Screen for Agonists | Thyrotropin-releasing hormone receptor (Homo sapiens), P34981 | TRHR cells, calcium flux fluo-8, FDSS agonist mode | activation, % at 2 µM | 360,000 compounds, 0.18% hits | AID 493084, 2011
Target sequence (P34981 whole entry, looked up): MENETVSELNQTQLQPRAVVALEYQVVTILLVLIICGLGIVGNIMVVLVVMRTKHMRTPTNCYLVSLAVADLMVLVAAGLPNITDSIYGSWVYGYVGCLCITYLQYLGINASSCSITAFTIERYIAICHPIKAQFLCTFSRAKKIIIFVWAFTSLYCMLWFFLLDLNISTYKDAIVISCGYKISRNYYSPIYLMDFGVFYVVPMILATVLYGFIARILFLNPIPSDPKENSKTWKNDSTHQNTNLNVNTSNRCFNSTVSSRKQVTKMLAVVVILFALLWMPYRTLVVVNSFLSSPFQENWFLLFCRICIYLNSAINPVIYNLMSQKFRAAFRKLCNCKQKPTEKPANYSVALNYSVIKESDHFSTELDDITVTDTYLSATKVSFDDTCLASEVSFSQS
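TRHR-expressing cells loaded with fluo-8 calcium dye; 23 nL library compound pin-transferred, kinetic FDSS fluorescence (Ex 480/Em 530) recorded about 180 s for agonist-induced calcium release, before a 10 nM TRH EC20 addition for potentiator mode.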
D1 agonist = Allosteric Agonists of the Human D1 Dopamine Receptor: qHTS | D(1A) dopamine receptor (Homo sapiens), P21728 | HEK293 T-REx D1 cells, calcium flux, agonist mode | activation, % at 2 µM | 360,000 compounds, 1% hits | AID 504660, 2011
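Tetracycline-induced HEK293 TREx D1 cells, force-coupled to calcium signalling, were dye-loaded with a no-wash calcium kit. Compound was pin-added after a 10 s baseline. Fluorescence was read kinetically at 1 cycle/s for 180 s, with calcium rises flagged as agonism.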
TRHR enhancer = qHTS for Small Molecule Agonists and Allosteric Enhancers of Human TRH Receptor: Primary Screen for Enhancers; Thyrotropin-releasing hormone receptor (Homo sapiens), P34981; TRHR cells, fluo-8 calcium fluorescence, EC20 TRH enhancement; enhancement, % at 2 µM; 360,000 compounds, 0.66% hits; in the data active = enhancement above about 30%
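TRHR-expressing cells loaded with fluo-8 calcium dye were read kinetically (ex 480/em 530) during compound addition, then stimulated with an EC20 of TRH (10 nM final). Enhancement of the Gq-mediated intracellular calcium response was scored.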
D1 antagonist = Antagonist of Human D 1 Dopamine Receptor: qHTS; D(1A) dopamine receptor (Homo sapiens), P21728; HEK293 TREx D1 cells, calcium flux, dopamine EC80; hits give low values; activity change, negative = inhibition, % at 10 µM; 360,000 compounds, 3.2% hits; AID 504652, 2011; in the data active = activity change below about -30%
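Kinetic fluorescence of a calcium dye serves as the read-out. D1-expressing Hek293 Trex cells, induced overnight at 30 C, are exposed to compound for 180 s before an EC80 dopamine addition, then read 180 s further.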
Large screens that a line does not name were inactive. Compounds with a hit are over-represented: about 4.6% of the library has one in this group of screens. Cut-off read from the data, not from the text of the source, unless noted: active = activation above about 30%; inactive = the rest.

CCOc1ccccc1NC(=O)Cn1c(=O)ccc2cc(S(=O)(=O)N3CCCC3)ccc21	none
CCN(CC)S(=O)(=O)c1ccc(N2CCCCS2(=O)=O)cc1	none
COc1cccc(-c2cc(C(=O)Nc3c(C)nn(Cc4ccccc4Cl)c3C)no2)c1	none
COc1ccc2nc(NC(=O)c3cc(=O)c4ccccc4o3)sc2c1	TRHR enhancer 40
CCOC(=O)c1[nH]c(C)c(C(=O)NCCc2ccccc2)c1C	none
O=c1[nH][nH]c(-c2ccccc2)c1C=Nc1ccc(Cl)cc1	none
N#CNC(=Nc1cccc(F)c1)SCc1ccccc1F	D1 antagonist -39.7
COc1cccc(-n2c(SCC#N)nnc2-c2cnccn2)c1	none
COc1ccc(-c2nc3ccccc3nc2-c2ccccc2)cc1	none
COc1ccc(C)cc1NC(=O)c1c2c(nc3ccccc13)C(=O)N(C1CCCCC1)C2	none
NC(=O)/C(N=Nc1ccccc1)=N/Nc1ccccc1	D1 antagonist -55
CCOC(=O)C1CCN(C(=O)c2cc(S(=O)(=O)N3CCOCC3)ccc2C)CC1	TRHR enhancer 31
COC(=O)CCC(=O)Nc1sc(C)c(C)c1C(N)=O	D1 antagonist -40.9
CC1CCN(C(=O)CSc2nnc(CNC(=O)c3ccc(S(=O)(=O)N(C)C)cc3)o2)CC1	D1 antagonist -45
CCc1ccc2oc(C(=O)Nc3nc(-c4ccccc4)ns3)c(C)c2c1	none
CCn1cc(C(=O)NCc2ccc(C)cc2)c(=O)c2cc(S(=O)(=O)N(C)C3CCCCC3)ccc21	none
Cc1cccc(NC(=O)C2CCN(S(=O)(=O)c3cccc4nsnc34)CC2)c1C	none
O=C(CSc1nnc(-c2ccncc2)o1)Nc1ccccc1Cl	none
C#CCOCCOCCOCCNc1nc(N2CCN(C(=O)CCCCCCCCCCNC(=O)[C@@H](CCC(=O)O)n3cc(CCCCCN)nn3)CC2)nc(N2CCN(C(=O)CCCCCCCCCCNC(=O)[C@H](CO)n3cc(CCCSC)nn3)CC2)n1	none
CCn1c(C)cc(/C=C2/SC(=S)NC2=O)c1C	none
CCc1ccc(C(=O)C(C)OC(=O)c2nn(C)c(=O)c3ccccc23)cc1 (configuration not stated)	D1 agonist 35
CCCN(CCC)c1nc(-c2ccccc2F)nc2ccccc12	D1 agonist 38.7
O=S(=O)(c1ccc(S(=O)(=O)N2CCCC2)cc1)N1CCCCCC1	D1 antagonist -39.1
CCOc1ccc(Cl)cc1CNCCCSc1nc(C)cc(C)n1	D1 antagonist -38.3
Nc1ccc2nc(SCC(=O)Nc3ccc(N4CCOCC4)c(Cl)c3)sc2c1	D1 antagonist -34
O=C(CCC(=O)c1ccc(Cl)s1)Nc1ncccc1O	none (no result: D1 potentiator)
CCC(=O)c1ccc(OCC(O)CNCc2ccc(F)cc2)cc1 (configuration not stated)	none
O=C(Nc1ccc(S(=O)(=O)N2CCN(Cc3ccccc3)CC2)cc1)c1cnccn1	D1 antagonist -36.2
CSc1ccc(CN(C)CC(=O)Nc2ccccc2Br)cc1	D1 antagonist -41
CCOc1ccc(NS(=O)(=O)c2ccc(C(=O)N3CCCCC3)cc2)cc1	D1 agonist 50
COc1ccc(-c2cc(C(F)(F)F)nc(SCCC(=O)Nc3ccc(O)cc3)n2)cc1	none
Oc1ccccc1Nc1nc(NCc2ccccc2)c2ccccc2n1	none
O=C(Nc1nnc(-c2ccc3c(c2)CCCC3)o1)C1CCCCC1	D1 antagonist -46
CCOC(=O)Cn1cnc2c(cnn2-c2ccc(Cl)cc2)c1=O	D1 antagonist -49
CCCNc1nc(C)cc(-c2cc(C(=O)NCc3ccccc3)on2)n1	D1 antagonist -30
Cc1ccc(C)c(N2CCN(C(=O)CCn3c(=O)c4cccn4c4cccnc43)CC2)c1	none
CN(C)S(=O)(=O)c1ccc(NCC2COc3ccccc3O2)c([N+](=O)[O-])c1 (configuration not stated)	none
Cc1cccc(NC(=O)C2CCCN(S(=O)(=O)c3ccc4c(c3)oc(=O)n4C)C2)c1C (configuration not stated)	none
Nc1c(C(=O)c2ccccc2)sc2snc(SCC(=O)c3ccccc3)c12	D1 agonist 108
COc1ccc(CN2CCN(C(=O)c3ccc(S(=O)(=O)N4CCCCCC4)cc3)CC2)cc1F	none
O=c1[nH]c2cccnc2n1Cc1ccco1	D1 antagonist -43.2
